# Source: the supplement of paper PMC4466140
# B1: unnamed (peptide)
# chain: MTKTPETSPPKRPMG
# B2: unnamed (peptide)
# chain: LKPPIGRPPKFPKSP
# Columns and labels:
# Test in all cases: SPOT peptide array binding signal intensity (averaged, normalized) (arbitrary units (background-subtracted, floor 0; scale differs between SH3 domains)); higher = stronger binding of the SH3 domain to the peptide
# [1] = molecular target: AgAbp1
# Outline: (§1)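 GST-fused SH3 domains, from four yeast species, were produced in E. coli BL21(DE3) and captured on glutathione Sepharose. Membranes of cellulose carrying synthetic 15-mer peptides, in which cysteines had been replaced by serines, were exposed to each domain at 10 μg/ml overnight at 4°C in TBS-based blocking buffer. After anti-GST antibody, an HRP anti-mouse secondary and luminol, spots were imaged and quantified using Genespotter. Binding signal is normalized and background-subtracted spot intensity, averaged over replicates, in arbitrary units that differ between domains.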
# [2] = molecular target: AgBbc1
# Outline: as §1
# [3] = molecular target: AgBem1-D1
# Outline: as §1
# [4] = molecular target: AgBzz1-D1
# Outline: as §1
# [5] = molecular target: AgBzz1-D2
# Outline: as §1
# [6] = molecular target: AgCyk3
# Outline: as §1
# [7] = molecular target: AgFus1
# Outline: as §1
# [8] = molecular target: AgHof1
# Outline: as §1
# [9] = molecular target: AgHse1
# Outline: as §1
# [10] = molecular target: AgLsb1
# Outline: as §1
# [11] = molecular target: AgLsb4
# Outline: as §1
# [12] = molecular target: AgMyo5
# Outline: as §1
# [13] = molecular target: AgNbp2
# Outline: as §1
# [14] = molecular target: AgRvs167
# Outline: as §1
# [15] = molecular target: AgSho1
# Outline: as §1
# [16] = molecular target: AgSla1-D1-D2
# Outline: as §1
# [17] = molecular target: AgSla1-D3
# Outline: as §1
# [18] = molecular target: CaAbp1-D1
# Outline: as §1
# [19] = molecular target: CaAbp1-D2
# Outline: as §1
# [20] = molecular target: CaBbc1
# Outline: as §1
# [21] = molecular target: CaBem1-D1
# Outline: as §1
# [22] = molecular target: CaBzz1-D1
# Outline: as §1
# [23] = molecular target: CaBzz1-D2
# Outline: as §1
# [24] = molecular target: CaCyk3
# Outline: as §1
# [25] = molecular target: CaFus1
# Outline: as §1
# [26] = molecular target: CaHof1
# Outline: as §1
# [27] = molecular target: CaHse1
# Outline: as §1
# [28] = molecular target: CaLsb1
# Outline: as §1
# [29] = molecular target: CaLsb4
# Outline: as §1
# [30] = molecular target: CaMyo5
# Outline: as §1
# [31] = molecular target: CaNbp2
# Outline: as §1
# [32] = molecular target: CaRvs167
# Outline: as §1
# [33] = molecular target: CaRvs167-3
# Outline: as §1
# [34] = molecular target: CaSho1
# Outline: as §1
# [35] = molecular target: CaSla1-D1-D2
# Outline: as §1
# [36] = molecular target: CaSla1-D3
# Outline: as §1
# [37] = molecular target: ScAbp1
# Outline: as §1
# [38] = molecular target: ScBbc1
# Outline: as §1
# [39] = molecular target: ScBem1-D1
# Outline: as §1
# [40] = molecular target: ScBzz1-D1
# Outline: as §1
# [41] = molecular target: ScBzz1-D2
# Outline: as §1
# [42] = molecular target: ScCyk3
# Outline: as §1
# [43] = molecular target: ScFus1
# Outline: as §1
# [44] = molecular target: ScHof1
# Outline: as §1
# [45] = molecular target: ScHse1
# Outline: as §1
# [46] = molecular target: ScLsb1
# Outline: as §1
# [47] = molecular target: ScLsb2
# Outline: as §1
# [48] = molecular target: ScLsb3
# Outline: as §1
# [49] = molecular target: ScLsb4
# Outline: as §1
# [50] = molecular target: ScMyo3
# Outline: as §1
# [51] = molecular target: ScMyo5
# Outline: as §1
# [52] = molecular target: ScNbp2
# Outline: as §1
# [53] = molecular target: ScPex13
# Outline: as §1
# [54] = molecular target: ScRvs167
# Outline: as §1
# [55] = molecular target: ScSho1
# Outline: as §1
# [56] = molecular target: ScSla1-D1-D2
# Outline: as §1
# [57] = molecular target: ScSla1-D3
# Outline: as §1
# [58] = molecular target: SpAbp1-D1
# Outline: as §1
# [59] = molecular target: SpBbc1
# Outline: as §1
# [60] = molecular target: SpBzz1-D1
# Outline: as §1
# [61] = molecular target: SpBzz1-D2
# Outline: as §1
# [62] = molecular target: SpCyk3
# Outline: as §1
# [63] = molecular target: SpHof1
# Outline: as §1
# [64] = molecular target: SpHof1-2
# Outline: as §1
# [65] = molecular target: SpHof1-3
# Outline: as §1
# [66] = molecular target: SpHse1
# Outline: as §1
# [67] = molecular target: SpLsb1
# Outline: as §1
# [68] = molecular target: SpLsb4
# Outline: as §1
# [69] = molecular target: SpMyo1
# Outline: as §1
# [70] = molecular target: SpNbp2
# Outline: as §1
# [71] = molecular target: SpPex13
# Outline: as §1
# [72] = molecular target: SpRvs167
# Outline: as §1
# [73] = molecular target: SpSla1-D1-D2
# Outline: as §1
# [74] = molecular target: SpSla1-D3
# Outline: as §1
binder,measurement,setting,value
B1,SPOT peptide array binding signal intensity,[1],≤ 0
same,SPOT peptide array binding signal intensity,[2],5.25
same,SPOT peptide array binding signal intensity,[3],66.5
same,SPOT peptide array binding signal intensity,[4],22
same,SPOT peptide array binding signal intensity,[5],11.5
same,SPOT peptide array binding signal intensity,[6],≤ 0
same,SPOT peptide array binding signal intensity,[7],≤ 0
same,SPOT peptide array binding signal intensity,[8],7.25
same,SPOT peptide array binding signal intensity,[9],≤ 0
same,SPOT peptide array binding signal intensity,[10],1
same,SPOT peptide array binding signal intensity,[11],2
same,SPOT peptide array binding signal intensity,[12],946
same,SPOT peptide array binding signal intensity,[13],25
same,SPOT peptide array binding signal intensity,[14],3.83
same,SPOT peptide array binding signal intensity,[15],≤ 0
same,SPOT peptide array binding signal intensity,[16],1
same,SPOT peptide array binding signal intensity,[17],≤ 0
same,SPOT peptide array binding signal intensity,[18],36
same,SPOT peptide array binding signal intensity,[19],24
same,SPOT peptide array binding signal intensity,[20],180
same,SPOT peptide array binding signal intensity,[21],17
same,SPOT peptide array binding signal intensity,[22],30
same,SPOT peptide array binding signal intensity,[23],21
same,SPOT peptide array binding signal intensity,[24],7.5
same,SPOT peptide array binding signal intensity,[25],55.5
same,SPOT peptide array binding signal intensity,[26],2
same,SPOT peptide array binding signal intensity,[27],1.25
same,SPOT peptide array binding signal intensity,[28],0.5
same,SPOT peptide array binding signal intensity,[29],77
same,SPOT peptide array binding signal intensity,[30],87.2
same,SPOT peptide array binding signal intensity,[31],40.5
same,SPOT peptide array binding signal intensity,[32],17.8
same,SPOT peptide array binding signal intensity,[33],≤ 0
same,SPOT peptide array binding signal intensity,[34],10.5
same,SPOT peptide array binding signal intensity,[35],210
same,SPOT peptide array binding signal intensity,[36],106
same,SPOT peptide array binding signal intensity,[37],≤ 0
same,SPOT peptide array binding signal intensity,[38],0.5
same,SPOT peptide array binding signal intensity,[39],≤ 0
same,SPOT peptide array binding signal intensity,[40],1
same,SPOT peptide array binding signal intensity,[41],6
same,SPOT peptide array binding signal intensity,[42],≤ 0
same,SPOT peptide array binding signal intensity,[43],≤ 0
same,SPOT peptide array binding signal intensity,[44],1.25
same,SPOT peptide array binding signal intensity,[45],18.5
same,SPOT peptide array binding signal intensity,[46],6.5
same,SPOT peptide array binding signal intensity,[47],2.5
same,SPOT peptide array binding signal intensity,[48],45.5
same,SPOT peptide array binding signal intensity,[49],10
same,SPOT peptide array binding signal intensity,[50],1860
same,SPOT peptide array binding signal intensity,[51],462
same,SPOT peptide array binding signal intensity,[52],25
same,SPOT peptide array binding signal intensity,[53],24.2
same,SPOT peptide array binding signal intensity,[54],7.17
same,SPOT peptide array binding signal intensity,[55],≤ 0
same,SPOT peptide array binding signal intensity,[56],62.5
same,SPOT peptide array binding signal intensity,[57],65.2
same,SPOT peptide array binding signal intensity,[58],3
same,SPOT peptide array binding signal intensity,[59],0.5
same,SPOT peptide array binding signal intensity,[60],30.5
B2,SPOT peptide array binding signal intensity,[31],≤ 0
same,SPOT peptide array binding signal intensity,[32],0.917
same,SPOT peptide array binding signal intensity,[33],3.12
same,SPOT peptide array binding signal intensity,[34],≤ 0
same,SPOT peptide array binding signal intensity,[35],908
same,SPOT peptide array binding signal intensity,[36],3.25
same,SPOT peptide array binding signal intensity,[37],887
same,SPOT peptide array binding signal intensity,[38],7
same,SPOT peptide array binding signal intensity,[39],≤ 0
same,SPOT peptide array binding signal intensity,[40],≤ 0
same,SPOT peptide array binding signal intensity,[41],≤ 0
same,SPOT peptide array binding signal intensity,[42],0.25
same,SPOT peptide array binding signal intensity,[43],≤ 0
same,SPOT peptide array binding signal intensity,[44],≤ 0
same,SPOT peptide array binding signal intensity,[45],19.8
same,SPOT peptide array binding signal intensity,[46],1.5
same,SPOT peptide array binding signal intensity,[47],≤ 0
same,SPOT peptide array binding signal intensity,[48],64.8
same,SPOT peptide array binding signal intensity,[49],≤ 0
same,SPOT peptide array binding signal intensity,[50],1390
same,SPOT peptide array binding signal intensity,[51],682
same,SPOT peptide array binding signal intensity,[52],≤ 0
same,SPOT peptide array binding signal intensity,[53],≤ 0
same,SPOT peptide array binding signal intensity,[54],≤ 0
same,SPOT peptide array binding signal intensity,[55],4.5
same,SPOT peptide array binding signal intensity,[56],88.5
same,SPOT peptide array binding signal intensity,[57],13.6
same,SPOT peptide array binding signal intensity,[58],455
same,SPOT peptide array binding signal intensity,[59],7.25
same,SPOT peptide array binding signal intensity,[60],894
same,SPOT peptide array binding signal intensity,[61],≤ 0
same,SPOT peptide array binding signal intensity,[62],≤ 0
same,SPOT peptide array binding signal intensity,[63],1.38
same,SPOT peptide array binding signal intensity,[64],≤ 0
same,SPOT peptide array binding signal intensity,[65],88.2
same,SPOT peptide array binding signal intensity,[66],11.5
same,SPOT peptide array binding signal intensity,[67],3.75
same,SPOT peptide array binding signal intensity,[68],29.5
same,SPOT peptide array binding signal intensity,[69],1430
same,SPOT peptide array binding signal intensity,[70],≤ 0
same,SPOT peptide array binding signal intensity,[71],≤ 0
same,SPOT peptide array binding signal intensity,[72],1.33
same,SPOT peptide array binding signal intensity,[73],≤ 0
same,SPOT peptide array binding signal intensity,[74],2.5
